# Entries with a potency or affinity are not part of this list. Records with an inconclusive call do not appear. Active and inactive are the calls of the source.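 How the source made its calls: active means luminescence drop in HepG2 cells whose fitted half-effect dose is at most twice the top valid dose; inconclusive means flat curve with 30 to 70% signal loss, or unreliable fit; inactive means the rest.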
# Experiment: cytotoxicity in HepG2 cells, dose response, cytotoxicity control, cell-based, plate reader, dry powder (AID 651947)
# Conditions: HepG2 viability, ATP luminescence (CellTiter-Glo), 48 h, active compounds read low
structure (smiles),measurement,setting,value
Fc1ccc(CSc2nnc(-c3ccccc3)o2)cc1,max activity,at 0.38 µM,22% (inactive)
same,max activity,at 12 µM,-25.4% (inactive)
